Assay results from article PMC4336329 (PLoS ONE, 2015).
Among all 310,000 compounds or so, about 14,000 (4.5%) showed an effect of 50% or more. The effect is printed as a negative number. The entries come from a sample that favours strong results as a whole.

Target: human ether-à-go-go-related gene (hERG) potassium channel (human, UniProt Q12809)
Assay: primary screen, population patch clamp on CHO cells stably expressing hERG; higher = less effect of the substance
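Further: peak tail current of the secondary pulse compared with the same well before compound.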

Chain of human ether-à-go-go-related gene (hERG) potassium channel (Q12809 whole entry, looked up): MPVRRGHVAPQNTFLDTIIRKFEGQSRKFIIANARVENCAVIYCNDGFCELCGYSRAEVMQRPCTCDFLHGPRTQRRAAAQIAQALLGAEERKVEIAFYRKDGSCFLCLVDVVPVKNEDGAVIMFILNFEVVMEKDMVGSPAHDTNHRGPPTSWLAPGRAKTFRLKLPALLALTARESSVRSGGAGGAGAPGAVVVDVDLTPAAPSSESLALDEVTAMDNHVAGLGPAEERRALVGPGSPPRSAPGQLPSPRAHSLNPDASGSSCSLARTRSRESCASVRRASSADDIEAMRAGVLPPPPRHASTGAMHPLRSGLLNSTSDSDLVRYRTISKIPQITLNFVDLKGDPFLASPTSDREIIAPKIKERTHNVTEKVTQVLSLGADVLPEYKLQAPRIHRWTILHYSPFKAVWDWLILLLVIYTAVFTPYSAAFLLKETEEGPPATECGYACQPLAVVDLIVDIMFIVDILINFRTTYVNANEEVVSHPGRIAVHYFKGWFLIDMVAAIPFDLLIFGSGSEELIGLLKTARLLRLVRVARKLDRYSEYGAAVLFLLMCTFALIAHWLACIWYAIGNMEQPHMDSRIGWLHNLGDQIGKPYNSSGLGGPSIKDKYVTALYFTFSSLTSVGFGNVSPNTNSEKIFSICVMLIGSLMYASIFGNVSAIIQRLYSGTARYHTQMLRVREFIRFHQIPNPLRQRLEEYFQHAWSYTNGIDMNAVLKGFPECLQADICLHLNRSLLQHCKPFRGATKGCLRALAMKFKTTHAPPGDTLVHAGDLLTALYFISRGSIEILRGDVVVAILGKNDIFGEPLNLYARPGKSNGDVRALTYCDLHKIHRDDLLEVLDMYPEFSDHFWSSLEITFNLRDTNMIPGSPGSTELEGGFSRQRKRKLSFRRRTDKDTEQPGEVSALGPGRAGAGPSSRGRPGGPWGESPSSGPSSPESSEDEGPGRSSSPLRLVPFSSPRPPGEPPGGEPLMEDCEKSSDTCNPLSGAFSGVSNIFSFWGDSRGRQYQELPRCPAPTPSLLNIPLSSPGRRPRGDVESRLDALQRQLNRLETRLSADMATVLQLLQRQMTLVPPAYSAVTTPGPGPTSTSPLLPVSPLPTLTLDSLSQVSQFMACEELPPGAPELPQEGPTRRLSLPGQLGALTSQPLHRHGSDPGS

In order of rising “hERG current change (%, negative = inhibition) at 10uM” value:
1. Cc1ccc(CN2CCN(Cc3ccc(-n4cccn4)cc3C)CC2CCO)cc1 (centres unmarked)  -78.6%
2. Cc1ccc(CN2CCN(Cc3ccc(-n4cccn4)cc3)CC2CCO)cc1 (centres unmarked)  -78.1%
3. CCCCCc1ccc(OCCCC[n+]2ccc(C)cc2)c(CCCCC)c1.[Cl-]  -77%
4. CCCCCc1ccc(OCCC[n+]2ccccc2)c(CCCCC)c1.[Cl-]  -75.7%
5. Cc1ccc(CN2CCN(Cc3cccc(-n4cccn4)c3)CC2CCO)cc1 (centres unmarked)  -74.5%
6. Cc1cc(-n2cccn2)ccc1CN1CCN(C2CCCC2)C(CCO)C1 (centres unmarked)  -73.5%
7. CCOC(=O)N1CCN(Cc2nc(N)nc(Nc3ccc(Cl)cc3)n2)CC1  -72.4%
8. CCCCCc1ccc(OCCCC[n+]2cccc(C)c2)c(CCCCC)c1.[Cl-]  -71.1%
9. O[C@@H]1CN(Cc2ccc(-n3cccn3)cc2)CC[C@H]1N1CCN(c2ccccc2F)CC1  -67.5%
10. CCCCCCS(=O)[C@H]1CS(=O)(=O)C[C@@H]1S(=O)CCCCCC (some centres unmarked)  -66.7%
11. CCCCCc1ccc(OCCCC[n+]2ccccc2)c(CCCCC)c1.[Cl-]  -66.4%
12. Cc1ccc(C(=O)N/C(=C/c2ccco2)C(=O)NCCCn2ccnc2)cc1  -64.7%
13. Cc1ccc(C(=O)N/C(=C\c2ccco2)C(=O)NCCCn2ccnc2)cc1  -64.3%
14. O=P1(NCCCn2cc[n+](Cc3nc4ccccc4[nH]3)c2)C=C(c2ccccc2)OC(c2ccccc2)=C1.[Cl-]  -63%
15. OCCC1CN(Cc2cc(F)ccc2-n2cccn2)CCN1Cc1ccc(F)cc1 (centres unmarked)  -62.5%
16. Cc1ccc(C(=O)N/C(=C\c2ccco2)C(=O)NCCN2CCCCC2)cc1C  -60.1%
17. OCCC1CN(Cc2ccc(-n3cccn3)cc2)CCN1Cc1ccccc1 (centres unmarked)  -59.8%
18. Cc1cccc(-n2ccnc2CN2CCN(C3CCCC3)C(CCO)C2)c1 (centres unmarked)  -59.1%
19. CC(C)CCN1CCN(Cc2cccc(-n3cccn3)c2)CC1CCO (centres unmarked)  -57.6%
20. CCOC(=O)N1CCN(Cc2nc(N)nc(Nc3ccc(C)cc3)n2)CC1  -57.2%
21. Cc1cccc(CN2CCN(Cc3cccc(-n4cccn4)c3)CC2CCO)n1 (centres unmarked)  -45.7%
22. Cc1cc(-n2cccn2)ccc1CN1CCN(CC(C)C)C(CCO)C1 (centres unmarked)  -45.5%
23. OCCC1CN(Cc2cccc(-n3cccn3)c2)CCN1Cc1ccccc1 (centres unmarked)  -44.8%
24. O=C(C[n+]1ccn(CCCNP2(=O)C=C(c3ccccc3)OC(c3ccccc3)=C2)c1)c1cccs1.[Br-]  -44.7%
25. CCOC(=O)c1cc(-c2ccc(OC(F)F)cc2)nc2nc(SC)[nH]c(=O)c12  -42.7%
26. O=C(NCCN1CCCCC1)/C(=C/c1ccco1)NC(=O)c1ccccc1  -40.6%
27. Cc1ccc(C(=O)N/C(=C\c2ccco2)C(=O)NCCCn2ccnc2)cc1C  -39.8%
28. CCOC(=O)c1[nH]ncc1CN1CCN(Cc2ccc(C)cc2)C(CCO)C1 (centres unmarked)  -38.8%
29. CSCCCN1CC[C@@H](N2CCN(c3ccccc3F)CC2)[C@H](O)C1  -36.8%
30. CCOC(=O)N1CCN(Cc2nc(-c3ccc(Cl)cc3)no2)CC1  -30.6%
31. Cc1cccc(CN2CCN(Cc3ccc(-n4cccn4)cc3)CC2CCO)n1 (centres unmarked)  -30.2%
32. COc1ccc(-n2ccnc2CN2CCN(C3CCCC3)C(CCO)C2)cc1 (centres unmarked)  -29.1%
33. OCCC1CN(Cc2cc(F)ccc2-n2cccn2)CCN1C1CCCC1 (centres unmarked)  -29%
34. CC(C)CCN1CCN(Cc2cc(F)ccc2-n2cccn2)CC1CCO (centres unmarked)  -25.8%
35. COc1ccc(CN(C)C(=O)C23CC4CC(CC(C4)C2)C3)c(OC)c1  -25%
36. CCOC(=O)CC(C)(C)/C(C)=N/Nc1ccc([N+](=O)[O-])cc1[N+](=O)[O-]  -24.5%
37. O=C(C[n+]1ccn(CCCNP2(=O)C=C(c3ccccc3)OC(c3ccccc3)=C2)c1)c1ccccc1.[Br-]  -22.8%
38. O=C(NCCOc1ccccc1F)c1ccc2c(=O)n3c(nc2c1)CCC3  -20.8%
39. COc1ccc(C(=O)N/C(=C\c2ccco2)C(=O)NCCCn2ccnc2)cc1  -19.7%
40. CCOC(=O)N1CCN(Cc2nc(-c3ccc(C)cc3)no2)CC1  -17.6%
41. CCOC(=O)N1CCN(Cc2nc(N)nc(Nc3ccc(C)cc3C)n2)CC1  -16.7%
42. CCCCOc1ccc(CCN)cc1Cl.Cl  -13.7%
43. Cc1cccc(-n2ccnc2CN2CCN(C(C)C)C(CCO)C2)c1 (centres unmarked)  -12.3%
44. CC(C)N1CCN(Cc2cccc(-n3cccn3)c2)CC1CCO (centres unmarked)  -12.3%
45. Nc1c(NCCc2ccccc2)c2ccccc2oc1=O  -11.9%
46. CCOC(=O)N1CCN(C(=O)Nc2ccc(Cl)cc2)CC1  -11.4%
47. CC(=O)c1ccc(-c2ccccc2OC(F)(F)F)o1  -10.7%
48. COc1ccc(C2C(C(=O)O)CCC(=O)N2c2ccc(C)cc2)cc1OC (centres unmarked)  -10.6%
49. CCOC(=O)C1=C(C)N=C2SCCC(=O)N2C1c1cccs1 (centres unmarked)  -10.2%
50. CCOC(=O)C1=C(C)Nc2nc(SCC)[nH]c(=O)c2C1c1ccncc1 (centres unmarked)  -7.65%
51. CC(C)CN1CCN(Cc2cc(F)ccc2-n2cccn2)CC1CCO (centres unmarked)  -6.87%
52. CCOc1ccc(CCNC(=O)c2cccc(C#N)c2)cc1OCC  -6.55%
53. COc1ccccc1NC(=O)c1ccc(NS(=O)(=O)c2ccc(F)c(F)c2F)cc1  -6.5%
54. COc1cccc(C(=O)CSc2nc3ccccc3n2CC(=O)N(C(C)C)C(C)C)c1  -5.36%
55. OCCC1CN(Cc2cccc3nccnc23)CCN1C1CCCC1 (centres unmarked)  -4.4%
56. CC(=O)Nc1ccc2c(c1)N(S(=O)(=O)c1cccs1)CCC2  -3.79%
57. Cc1cc(NC(=O)CSc2ccc(Cl)cc2)no1  -3.36%
58. Cc1ccc(C(=O)N/C(=C\c2ccco2)C(=O)NCCN2CCOCC2)cc1C  -3.01%
59. Cc1c(Cl)cccc1N1CC(C)(C)C1=O  -2.95%
60. CN(NC(=O)c1ccccc1Cl)c1ncc(C(F)(F)F)cc1Cl  -1.95%
61. CCCCn1c(SCc2nc(N)nc(Nc3ccccc3C)n2)nc2ccccc2c1=O  -1.63%
62. Cc1cc(C)c(C)c(S(=O)(=O)N2CCN(Cc3nc4ccccc4[nH]3)CC2)c1C  0.133%
63. Cc1c(OCc2ccc([N+](=O)[O-])cc2)ccc2c3c(c(=O)oc12)CCC3  0.652%
64. CC(C)=CC(=O)N1CC[C@@H](N2CCN(c3ccccc3F)CC2)[C@H](O)C1  1.23%
65. COC(=O)c1sc2nc(SCc3cccc(Cl)c3)n(N)c(=O)c2c1C  1.39%
66. CCCCOc1ccc(C)cc1CN(CCO)CCO.Cl  1.6%
67. CC(C)[C@H](NS(=O)(=O)c1ccccc1)C(=O)OCC(=O)Nc1ccccc1Sc1ccccc1  1.98%
68. O=C(COC(=O)c1cc(-c2ccncc2)nc2ccccc12)Nc1ccc2c(c1)OCO2  2.21%
69. c1ccc2[nH]c(SCc3cscn3)nc2c1  2.76%
70. COc1ccc(CN2CC(C(N)=O)Oc3ccccc32)cc1F (centres unmarked)  3.16%
71. CCCCCCCCS(=O)C1CCS(=O)(=O)C1 (centres unmarked)  4.04%
72. Cc1c(NC(=O)CN2C(=O)c3cccc4cccc2c34)c(=O)n(-c2ccccc2)n1C  4.55%
73. CC[C@H](C)[C@H](NC(=O)[C@H](Cc1ccc(O)cc1)NC(=O)[C@@H](N)C(C)C)C(=O)N[C@@H](Cc1cnc[nH]1)C(=O)N1CCC[C@H]1C(=O)N[C@@H](Cc1ccccc1)C(=O)O  4.75%
74. COc1ccc(C(=O)CSc2nnc(-c3cccs3)n2-c2ccccc2)cc1  4.83%
75. CCCCCCCCS(=O)C1CS(=O)(=O)CC1O (centres unmarked)  5.75%
76. COc1ccc(CNS(=O)(=O)c2ccc(S(=O)(=O)N3CCCCC3)cc2)cc1  7.34%
77. COc1ccc(C2/C(=C(/O)c3ccccc3)C(=O)C(=O)N2c2ncccn2)cc1OC (centres unmarked)  7.54%
78. CCC1Sc2ccccc2N(CC(=O)NC2CC2)C1=O (centres unmarked)  7.59%
79. CCCCCc1ccc(S(=O)(=O)Nc2cc(C)ccn2)cc1  8.41%
80. CCCCCCC[n+]1ccc(-c2cc[n+](CCCCCCC)cc2)cc1.[I-]  9.12%
81. Cc1ccc[n+](CC(=O)Nc2ccc(C)c(C)c2)c1.[Cl-]  10.4%
82. C=CCn1c(Sc2nnc(C)s2)nc2c1c(=O)[nH]c(=O)n2C  11.2%
83. CCCCCc1ccc(CC(=O)O)cc1  11.4%
84. CC1CC(Nc2ccccc2N)=CC(=O)O1 (centres unmarked)  11.7%
85. O=S(=O)(NCCc1ccncc1)c1ccc(F)cc1  12%
86. CSCCC(NC(=O)C12CC3CC(CC(C3)C1)C2)C(=O)OCC(=O)c1ccccc1 (centres unmarked)  12.7%
87. COc1ccc(NS(=O)(=O)c2cccc(C(=O)NNC(=O)CNC(=O)c3ccco3)c2)cc1  12.8%
88. CCCCCOc1ccc(C)cc1CN(CCCl)CCCl.Cl  13.1%
89. O=C(NCc1ccccn1)Nc1ccccc1F  13.5%
90. Cc1nc(C)n(C(C)CNS(=O)(=O)c2ccc(Cl)cc2)n1 (centres unmarked)  13.9%
91. Cn1ncnc1SCc1cn2cccnc2n1  14.2%
92. Cc1ccc(N2C(=O)Nc3ccc(Br)cc3C2(O)C(=O)NCCN(C)C)cc1C (centres unmarked)  21.4%
93. COc1ccc(/C=c2\sc3nc(=O)c(C)nn3c2=O)c(OC)c1  23%
94. COc1cccc(-c2sc3ccc(OC)cc3c2C#CCC(C)O)c1 (centres unmarked)  25.8%
95. CC(=O)Nc1ccc(OCCC[n+]2ccccc2)cc1.[Cl-]  40.4%
